Test results as given in the supplement of paper PMC8975748.
Structures can show the parent of a compound that is named as a salt.

system: Saccharomyces cerevisiae BY4741 SeMeCo community; test: z-score of subpopulation abundance vs DMSO median, subpopulation auxotrophic for LU; higher = larger share of this subpopulation than in DMSO controls; conditions: 10 µM; 24 h; SM minimal medium; subpopulation (auxotrophy): LU
Experimental: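 Fluorescent four-plasmid SeMeCo (self-establishing metabolically cooperating S. cerevisiae BY4741 community; plasmids pH-mRuby2, pL-mWasabi, pU-eCFP, pM-TagRFP657) was grown 24 h in minimal SM medium with each Selleck FDA-approved drug at 10 µM in 384-well plates. Cells were fixed and imaged by high-content confocal microscopy. For each auxotrophic subpopulation (and the prototroph), a z-score gives the deviation from the DMSO vehicle-control population median.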

Structure (SMILES)	z-score of subpopulation abundance
CN(C)[C@@H]1C(=O)C(C(N)=O)=C(O)[C@@]2(O)C(=O)C3=C(O)c4c(O)cccc4[C@@](C)(O)[C@H]3[C@H](O)[C@@H]12 [Oxytetracycline (Terramycin)]	0.73
CN[C@@H]1[C@@H](O)[C@@H](O[C@@H]2[C@@H](O)[C@H](O[C@H]3O[C@H](CN)CC[C@H]3N)[C@@H](N)C[C@H]2N)OC[C@]1(C)O.CN[C@@H]1[C@@H](O)[C@@H](O[C@@H]2[C@@H](O)[C@H](O[C@H]3O[C@H]([C@@H](C)N)CC[C@H]3N)[C@@H](N)C[C@H]2N)OC[C@]1(C)O.CN[C@@H]1[C@@H](O)[C@@H](O[C@@H]2[C@@H](O)[C@H](O[C@H]3O[C@H]([C@@H](C)NC)CC[C@H]3N)[C@@H](N)C[C@H]2N)OC[C@]1(C)O [Gentamicin Sulfate]	-0.15
CCOC(=O)Nc1ccc(NCc2ccc(F)cc2)cc1N [Retigabine 2HCl]	-0.86
NC(=O)CN1CCCC1=O [Piracetam]	1.37
CN(C)C(=O)Oc1ccc[n+](C)c1 [Pyridostigmine Bromide]	0.57
CN(C)[C@@H]1C(=O)C(C(N)=O)=C(O)[C@@]2(O)C(=O)C3=C(O)c4c(O)ccc(Cl)c4[C@@](C)(O)[C@H]3C[C@@H]12 [Chlortetracycline HCl]	-0.72
Cc1cc(C(C#N)c2ccc(Cl)cc2)c(Cl)cc1NC(=O)c1cc(I)cc(I)c1O (stereo not given) [Closantel]	0.89
CC(NC(C)(C)C)C(=O)c1cccc(Cl)c1 (stereo not given) [Amfebutamone (Bupropion) HCl]	0.12
CC(=O)O[C@H]1C[C@@H]2CC[C@@H]3[C@H](CC[C@@]4(C)[C@H]3C[C@H]([N+]3(C)CCCCC3)[C@@H]4OC(C)=O)[C@@]2(C)C[C@@H]1[N+]1(C)CCCCC1 [Pancuronium dibromide]	0.2
Cn1cc(C2=C(c3cn(C4CCN(Cc5ccccn5)CC4)c4ccccc34)C(=O)NC2=O)c2ccccc21	0.66
CN1[C@@H]2C[C@@H](OC(=O)[C@H](CO)c3ccccc3)C[C@H]1[C@@H]1O[C@@H]12 [Scopolamine HBr]	0.22
CC(=O)OCC1=C(C(=O)O)N2C(=O)C(N)C2SC1 (stereo not given) [7-Aminocephalosporanic acid]	0.09
CCC1=C[C@H]2CN3CCc4c([nH]c5ccccc45)[C@](C(=O)OC)(C2)[C@H]13 [Catharanthine]	-0.64
CCN1CC2(OC(=O)c3ccccc3NC(C)=O)CCC(OC)C34C1C(CC23)C1(O)CC(OC)C2CC4C1(O)C2OC (stereo not given) [Lappaconitine]	0.55
CN1c2ccccc2C(NCCCCCCC(=O)O)c2ccc(Cl)cc2S1(=O)=O (stereo not given) [Tianeptine sodium]	-0.24
CCN(C)C(=O)Oc1cccc([C@H](C)N(C)C)c1 [Rivastigmine]	-1.09
C#C[C@]1(O)C=C[C@H]2[C@@H]3CCC4=CC(=O)CC[C@@H]4[C@H]3CC[C@@]21CC [Gestodene]	-0.97
O=C(O[C@H]1C[N+]2(CCCOc3ccccc3)CCC1CC2)C(O)(c1cccs1)c1cccs1 [Aclidinium Bromide]	0.07
NCC(O)c1ccc(O)cc1 (racemic) [(+,-)-Octopamine HCl]	-0.38
CC[C@@H](C(N)=O)N1CCCC1=O [Levetiracetam]	-0.25

Structure (SMILES)	z-score of subpopulation abundance
CC[N+](C)(CC)CCOC(=O)C(O)(c1ccccc1)c1ccccc1 [Methylbenactyzine Bromide]	-0.58
CC(C)=CCOc1c2occc2cc2ccc(=O)oc12 [Imperatorin]	0.92
CCN(C)C(=O)Oc1cccc([C@H](C)N(C)C)c1 [Rivastigmine Tartrate]	0.44
CC[C@H]1CN2CC[C@]3(C(=O)Nc4ccccc43)[C@@H]2C[C@@H]1/C(=C\OC)C(=O)OC [Rhynchophylline]	0.24
CCOC(=O)Nc1ccc(NCc2ccc(F)cc2)cc1N [Retigabine]	-1.25
C=CC[C@]1(O)CC[C@H]2[C@@H]3CCC4=CC(=O)CCC4=C3C=C[C@@]21C [Altrenogest]	-0.55
COc1ccc2[nH]cc(CCN)c2c1 [5-Methoxytryptamine]	1.01
N[C@@H]1C[C@H]1c1ccccc1 [Tranylcypromine (2-PCPA) HCl]	-0.31
COc1ccc(C=O)cc1 [p-Anisaldehyde]	-0.64
C[N+]1(C)[C@@H]2C[C@@H](OC(=O)[C@H](CO)c3ccccc3)C[C@H]1[C@@H]1O[C@@H]12 [Methscopolamine]	0.27
C[C@H]1O[C@H](O[C@H]2[C@H](O)[C@@H](O)[C@@H](O)[C@H](O)[C@@H]2O)[C@@H](N)C[C@@H]1NC(=N)C(=O)O [Kasugamycin hydrochloride]	0.49
N#Cc1nn(-c2c(Cl)cc(C(F)(F)F)cc2Cl)c(N)c1[S+]([O-])C(F)(F)F (stereo not given) [Fipronil]	0.06
C=C(C)[C@H]1Cc2c(ccc3c2O[C@@H]2COc4cc(OC)c(OC)cc4[C@@H]2C3=O)O1 [Rotenone (Barbasco)]	0.18
CC(C)N(CCC(C(N)=O)(c1ccccc1)c1ccccn1)C(C)C (stereo not given) [Disopyramide]	-0.22
C[N+](C)(C)CCCCCCCCCC[N+](C)(C)C [Decamethonium Bromide]	-0.59
CCN(CC)CCOC(=O)C(O)(c1ccccc1)c1ccccc1 [Benactyzine hydrochloride]	1.57
CNC1CC(N)C(O)C(OC2OC(CO)C(O)C3OC4(OC(C(N)CO)C(O)C(O)C4O)OC23)C1O (stereo not given) [Hygromycin B]	0.34
O=C(O[C@H]1C[C@H]2CC[C@@H](C1)[N+]21CCCC1)C(O)(c1ccccc1)c1ccccc1 [Trospium chloride]	-0.24
C=CN1CCCC1=O.II [Povidone iodine]	0.69
C[N+]12CCC(CC1)C(OC(=O)C(O)(c1ccccc1)c1ccccc1)C2 (stereo not given) [Clidinium Bromide]	0.83
